What all share (test): DAPPL (digital affinity profiling via proximity ligation, sequencing); 10 mM Tris-HCl pH 7.5, 50 mM NaCl, 1 mM DTT, 4% glycerol, room temperature, 30 min; GST-TFs on glutathione beads, 16-mer random dsDNA library, 0.1% formaldehyde crosslink after washing; high values mean tight binding
Test [1] addresses T1, FEV (Homo sapiens, UniProt Q99581 1-238).
T1 sequence: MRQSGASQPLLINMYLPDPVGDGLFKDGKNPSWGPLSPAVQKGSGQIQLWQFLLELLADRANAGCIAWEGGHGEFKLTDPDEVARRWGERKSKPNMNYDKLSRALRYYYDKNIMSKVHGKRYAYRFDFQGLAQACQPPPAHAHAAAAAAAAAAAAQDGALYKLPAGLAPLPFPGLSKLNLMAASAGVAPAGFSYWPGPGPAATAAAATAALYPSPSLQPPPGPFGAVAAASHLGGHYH
As to conditions: protein: recombinant; tags: N-terminal GST; dsDNA, one strand shown. The method in brief:
(§1)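 Binding signal is given per hexamer as its read frequency for a factor divided by its frequency in the tag-only sample. GST-fused human transcription factors were expressed in yeast, captured on glutathione beads, barcoded with DNA and pooled with that sample, then incubated with 200 nmole of a 16-mer random double-stranded DNA library in Tris/NaCl/DTT/glycerol buffer for 30 min at room temperature. The pools were then washed, crosslinked, proximity-ligated, amplified by PCR and sequenced on an Illumina NextSeq500.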

For test [2], the target named is ETV5 (Homo sapiens, UniProt P41161 1-510). Conditions: protein: recombinant; tags: N-terminal GST; dsDNA, one strand shown. The method in brief: as §1
For test [3], the target named is HSF1 (Homo sapiens, UniProt Q00613 1-529). As to conditions: protein: recombinant; tags: N-terminal GST; chain copies: 3; dsDNA, one strand shown. The gist of the method: as §1
Test [4] deals with T2, SPIC (Homo sapiens, UniProt Q8N5J4 1-248).
T2 sequence: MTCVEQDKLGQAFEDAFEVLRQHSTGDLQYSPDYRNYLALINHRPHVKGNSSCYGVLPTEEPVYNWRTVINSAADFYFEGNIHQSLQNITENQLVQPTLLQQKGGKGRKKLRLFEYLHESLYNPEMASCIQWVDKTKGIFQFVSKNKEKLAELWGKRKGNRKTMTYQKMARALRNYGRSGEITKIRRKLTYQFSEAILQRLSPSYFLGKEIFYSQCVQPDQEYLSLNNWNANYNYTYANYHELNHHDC
Conditions: protein: recombinant; tags: N-terminal GST; dsDNA, one strand shown. The gist of the method: as §1

Test [5] concerns the target ELF4 (Homo sapiens, UniProt Q99607 1-663). Conditions: protein: recombinant; tags: N-terminal GST; dsDNA, one strand shown. The method in brief:
as §1

Test [6] concerns the target T3, ELK4 (Homo sapiens, UniProt P28324-2 1-405).
T3 sequence: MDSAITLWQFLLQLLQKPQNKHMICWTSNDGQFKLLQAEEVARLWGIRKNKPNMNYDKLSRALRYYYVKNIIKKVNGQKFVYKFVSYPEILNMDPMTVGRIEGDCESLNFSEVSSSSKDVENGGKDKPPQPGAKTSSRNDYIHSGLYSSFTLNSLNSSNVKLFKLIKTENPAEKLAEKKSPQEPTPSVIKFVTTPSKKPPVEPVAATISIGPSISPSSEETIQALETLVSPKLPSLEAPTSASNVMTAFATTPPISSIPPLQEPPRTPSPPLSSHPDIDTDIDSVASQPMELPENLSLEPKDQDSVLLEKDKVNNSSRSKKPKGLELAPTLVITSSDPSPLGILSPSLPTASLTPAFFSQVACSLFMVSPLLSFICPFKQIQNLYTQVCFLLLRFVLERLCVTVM
Conditions: protein: recombinant; tags: N-terminal GST; dsDNA, one strand shown. The gist of the method: as §1

The target of test [7] is T4, ETV2 (Homo sapiens, UniProt O00321 1-342).
T4 sequence: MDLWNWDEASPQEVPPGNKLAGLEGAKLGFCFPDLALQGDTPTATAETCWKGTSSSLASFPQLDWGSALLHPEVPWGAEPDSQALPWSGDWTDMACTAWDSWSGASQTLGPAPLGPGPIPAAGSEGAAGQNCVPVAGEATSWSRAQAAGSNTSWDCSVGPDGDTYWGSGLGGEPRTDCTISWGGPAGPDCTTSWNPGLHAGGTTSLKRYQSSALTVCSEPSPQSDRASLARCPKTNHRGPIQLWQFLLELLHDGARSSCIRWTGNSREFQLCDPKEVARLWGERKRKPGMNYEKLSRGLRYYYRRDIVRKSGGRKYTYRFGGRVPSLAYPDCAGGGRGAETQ
As to conditions: protein: recombinant; tags: N-terminal GST; dsDNA, one strand shown. The gist of the method:
as §1

Test [8] concerns the target T5, ELF3 (Homo sapiens, UniProt P78545 1-371).
T5 sequence: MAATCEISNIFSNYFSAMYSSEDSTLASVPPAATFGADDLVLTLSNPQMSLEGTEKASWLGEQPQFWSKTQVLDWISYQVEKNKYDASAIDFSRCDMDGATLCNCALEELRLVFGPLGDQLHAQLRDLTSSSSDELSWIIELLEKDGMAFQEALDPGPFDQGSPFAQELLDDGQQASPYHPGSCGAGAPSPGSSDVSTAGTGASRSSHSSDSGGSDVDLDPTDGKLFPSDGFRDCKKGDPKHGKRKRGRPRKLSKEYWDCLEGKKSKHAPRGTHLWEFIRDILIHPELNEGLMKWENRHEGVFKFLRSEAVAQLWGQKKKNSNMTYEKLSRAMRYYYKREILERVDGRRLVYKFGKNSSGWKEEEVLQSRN
As to conditions: protein: recombinant; tags: N-terminal GST; dsDNA, one strand shown. The method in brief: as §1

The target in test [9] is CRX (Homo sapiens, UniProt O43186 1-299). As to conditions: protein: recombinant; tags: N-terminal GST; dsDNA, one strand shown. The gist of the method: as §1
Test [10] deals with ETV1 (Homo sapiens, UniProt P50549 1-477). Conditions: protein: recombinant; tags: N-terminal GST; dsDNA, one strand shown. The method in brief: as §1
In test [11] the target is T6, ERF (Homo sapiens, UniProt P50548 1-548).
T6 sequence: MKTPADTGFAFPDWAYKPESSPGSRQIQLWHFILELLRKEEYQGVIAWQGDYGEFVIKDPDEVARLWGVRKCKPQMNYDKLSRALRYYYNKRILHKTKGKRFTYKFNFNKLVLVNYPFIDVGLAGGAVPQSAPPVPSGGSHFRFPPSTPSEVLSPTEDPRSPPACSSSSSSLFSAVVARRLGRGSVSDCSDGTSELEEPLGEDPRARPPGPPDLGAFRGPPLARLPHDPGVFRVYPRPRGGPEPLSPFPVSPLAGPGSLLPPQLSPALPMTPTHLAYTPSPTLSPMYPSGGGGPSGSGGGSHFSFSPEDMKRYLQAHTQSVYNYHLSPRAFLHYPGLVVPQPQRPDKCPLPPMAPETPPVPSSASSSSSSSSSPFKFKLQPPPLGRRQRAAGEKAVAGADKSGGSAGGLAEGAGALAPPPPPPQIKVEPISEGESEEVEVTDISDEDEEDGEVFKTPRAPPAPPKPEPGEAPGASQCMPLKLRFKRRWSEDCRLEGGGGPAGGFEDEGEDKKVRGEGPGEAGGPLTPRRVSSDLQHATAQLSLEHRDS
As to conditions: protein: recombinant; tags: N-terminal GST; dsDNA, one strand shown. The gist of the method: as §1

Test [12] addresses T7, ETV3L (Homo sapiens, UniProt Q6ZN32 1-361).
T7 sequence: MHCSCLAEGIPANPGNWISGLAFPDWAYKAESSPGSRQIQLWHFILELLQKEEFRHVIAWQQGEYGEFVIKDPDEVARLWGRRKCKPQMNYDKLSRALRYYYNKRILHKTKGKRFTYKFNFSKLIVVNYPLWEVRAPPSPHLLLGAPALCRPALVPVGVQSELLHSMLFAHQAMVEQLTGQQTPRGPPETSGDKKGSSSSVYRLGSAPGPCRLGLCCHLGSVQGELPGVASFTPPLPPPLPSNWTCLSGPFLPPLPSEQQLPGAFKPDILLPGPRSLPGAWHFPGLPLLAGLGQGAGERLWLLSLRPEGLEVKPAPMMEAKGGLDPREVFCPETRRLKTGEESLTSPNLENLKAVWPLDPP
Conditions: protein: recombinant; tags: N-terminal GST; dsDNA, one strand shown. The method in brief:
as §1

In test [13] the target is T8, ETS2 (Homo sapiens, UniProt P15036 1-469).
T8 sequence: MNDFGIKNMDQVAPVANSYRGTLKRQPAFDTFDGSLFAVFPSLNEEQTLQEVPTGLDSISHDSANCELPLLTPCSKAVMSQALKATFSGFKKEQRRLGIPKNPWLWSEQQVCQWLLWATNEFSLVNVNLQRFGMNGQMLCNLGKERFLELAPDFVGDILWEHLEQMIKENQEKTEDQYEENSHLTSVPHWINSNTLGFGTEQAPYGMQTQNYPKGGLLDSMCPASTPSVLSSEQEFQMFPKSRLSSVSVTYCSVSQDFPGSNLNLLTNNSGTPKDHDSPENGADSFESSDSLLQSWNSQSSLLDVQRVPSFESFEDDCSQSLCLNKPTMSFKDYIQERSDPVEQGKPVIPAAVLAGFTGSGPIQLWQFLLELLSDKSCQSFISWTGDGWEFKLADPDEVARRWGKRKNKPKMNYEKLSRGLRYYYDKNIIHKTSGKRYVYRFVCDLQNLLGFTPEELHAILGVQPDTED
Conditions: protein: recombinant; tags: N-terminal GST; dsDNA, one strand shown. The gist of the method: as §1

In test [14] the target is T9, SPDEF (Homo sapiens, UniProt O95238 1-335).
T9 sequence: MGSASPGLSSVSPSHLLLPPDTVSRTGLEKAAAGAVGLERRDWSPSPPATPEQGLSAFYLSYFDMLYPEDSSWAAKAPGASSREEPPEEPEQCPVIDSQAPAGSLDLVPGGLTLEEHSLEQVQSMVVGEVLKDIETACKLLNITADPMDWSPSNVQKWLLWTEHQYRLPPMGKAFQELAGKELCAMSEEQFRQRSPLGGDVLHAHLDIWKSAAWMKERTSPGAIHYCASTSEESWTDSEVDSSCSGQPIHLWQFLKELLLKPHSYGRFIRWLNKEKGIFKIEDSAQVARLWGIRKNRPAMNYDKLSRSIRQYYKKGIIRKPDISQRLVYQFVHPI
As to conditions: protein: recombinant; tags: N-terminal GST; dsDNA, one strand shown. The method in brief: as §1

Test [15] deals with T10, ETV7 (Homo sapiens, UniProt Q9Y603 1-341).
T10 sequence: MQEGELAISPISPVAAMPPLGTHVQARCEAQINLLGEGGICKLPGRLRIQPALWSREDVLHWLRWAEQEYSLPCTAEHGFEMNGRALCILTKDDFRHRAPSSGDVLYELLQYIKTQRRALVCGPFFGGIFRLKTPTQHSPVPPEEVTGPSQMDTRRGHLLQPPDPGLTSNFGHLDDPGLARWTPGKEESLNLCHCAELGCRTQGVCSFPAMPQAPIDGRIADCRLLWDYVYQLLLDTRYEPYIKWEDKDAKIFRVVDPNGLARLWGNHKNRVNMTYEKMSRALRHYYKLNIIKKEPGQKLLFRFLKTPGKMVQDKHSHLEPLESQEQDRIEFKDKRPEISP
As to conditions: protein: recombinant; tags: N-terminal GST; dsDNA, one strand shown. The method in brief: as §1

For test [16], the target named is T11, ELF5 (Homo sapiens, UniProt Q9UKW6-2 1-255).
T11 sequence: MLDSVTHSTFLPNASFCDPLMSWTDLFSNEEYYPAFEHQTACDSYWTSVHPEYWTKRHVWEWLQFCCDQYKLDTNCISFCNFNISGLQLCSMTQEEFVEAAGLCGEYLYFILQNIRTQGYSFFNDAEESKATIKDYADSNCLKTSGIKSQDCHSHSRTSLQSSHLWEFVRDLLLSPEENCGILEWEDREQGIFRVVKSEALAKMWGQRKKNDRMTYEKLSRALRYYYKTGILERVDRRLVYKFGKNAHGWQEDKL
As to conditions: protein: recombinant; tags: N-terminal GST; dsDNA, one strand shown. The gist of the method:
as §1

Test [17] concerns the target T12, ETV3 (Homo sapiens, UniProt P41162-2 1-143).
T12 sequence: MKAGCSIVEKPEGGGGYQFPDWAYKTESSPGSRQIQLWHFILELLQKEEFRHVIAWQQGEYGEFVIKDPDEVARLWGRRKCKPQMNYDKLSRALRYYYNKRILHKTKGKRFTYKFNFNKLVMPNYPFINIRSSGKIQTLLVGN
Conditions: protein: recombinant; tags: N-terminal GST; dsDNA, one strand shown. The method in brief:
as §1

The target of test [18] is ETV6 (Homo sapiens, UniProt P41212 1-452). As to conditions: protein: recombinant; tags: N-terminal GST; dsDNA, one strand shown. The gist of the method:
as §1

ETV6, sequence (P41212 whole entry): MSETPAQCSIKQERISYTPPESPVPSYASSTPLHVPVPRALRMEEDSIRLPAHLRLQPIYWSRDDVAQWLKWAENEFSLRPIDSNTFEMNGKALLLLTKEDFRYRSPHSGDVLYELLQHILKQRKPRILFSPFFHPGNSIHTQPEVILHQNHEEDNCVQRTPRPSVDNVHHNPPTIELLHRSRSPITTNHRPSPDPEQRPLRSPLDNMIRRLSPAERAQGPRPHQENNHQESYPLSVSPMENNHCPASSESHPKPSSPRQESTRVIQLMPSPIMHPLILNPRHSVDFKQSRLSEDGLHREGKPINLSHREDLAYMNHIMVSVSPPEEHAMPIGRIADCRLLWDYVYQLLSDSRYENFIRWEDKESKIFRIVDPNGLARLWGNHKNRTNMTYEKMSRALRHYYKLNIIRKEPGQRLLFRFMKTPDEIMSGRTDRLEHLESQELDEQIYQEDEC
ELF4, sequence (Q99607 whole entry): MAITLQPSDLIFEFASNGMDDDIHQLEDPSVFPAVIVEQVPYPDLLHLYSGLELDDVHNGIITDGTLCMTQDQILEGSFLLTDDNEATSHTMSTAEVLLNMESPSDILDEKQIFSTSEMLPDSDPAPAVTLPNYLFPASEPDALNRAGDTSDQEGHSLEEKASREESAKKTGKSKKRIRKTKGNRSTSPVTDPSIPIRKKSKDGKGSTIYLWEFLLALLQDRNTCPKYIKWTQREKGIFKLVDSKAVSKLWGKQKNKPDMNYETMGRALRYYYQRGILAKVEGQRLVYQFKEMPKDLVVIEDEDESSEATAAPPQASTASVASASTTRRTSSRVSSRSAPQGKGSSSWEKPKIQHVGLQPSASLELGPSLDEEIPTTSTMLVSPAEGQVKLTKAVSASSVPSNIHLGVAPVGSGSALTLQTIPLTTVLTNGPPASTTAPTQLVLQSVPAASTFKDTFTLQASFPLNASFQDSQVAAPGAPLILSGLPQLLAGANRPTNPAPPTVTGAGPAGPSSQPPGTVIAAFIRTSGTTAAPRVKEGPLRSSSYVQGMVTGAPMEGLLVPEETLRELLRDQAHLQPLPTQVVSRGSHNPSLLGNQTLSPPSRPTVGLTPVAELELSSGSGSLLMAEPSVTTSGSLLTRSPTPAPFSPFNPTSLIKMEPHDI
ETV1, sequence (P50549 whole entry): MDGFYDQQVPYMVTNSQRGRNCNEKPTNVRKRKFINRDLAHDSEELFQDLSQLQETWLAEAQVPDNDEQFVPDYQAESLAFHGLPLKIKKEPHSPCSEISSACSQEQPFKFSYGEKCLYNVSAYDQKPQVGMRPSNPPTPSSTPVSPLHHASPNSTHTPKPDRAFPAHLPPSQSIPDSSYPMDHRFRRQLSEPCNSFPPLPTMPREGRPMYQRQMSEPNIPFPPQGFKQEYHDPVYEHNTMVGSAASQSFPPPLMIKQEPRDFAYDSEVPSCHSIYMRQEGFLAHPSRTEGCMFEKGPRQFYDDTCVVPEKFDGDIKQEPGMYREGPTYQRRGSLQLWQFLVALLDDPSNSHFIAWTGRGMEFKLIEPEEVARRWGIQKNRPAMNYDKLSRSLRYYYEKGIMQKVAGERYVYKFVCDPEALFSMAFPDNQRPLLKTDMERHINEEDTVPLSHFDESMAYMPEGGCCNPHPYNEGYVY
HSF1, sequence (Q00613 whole entry): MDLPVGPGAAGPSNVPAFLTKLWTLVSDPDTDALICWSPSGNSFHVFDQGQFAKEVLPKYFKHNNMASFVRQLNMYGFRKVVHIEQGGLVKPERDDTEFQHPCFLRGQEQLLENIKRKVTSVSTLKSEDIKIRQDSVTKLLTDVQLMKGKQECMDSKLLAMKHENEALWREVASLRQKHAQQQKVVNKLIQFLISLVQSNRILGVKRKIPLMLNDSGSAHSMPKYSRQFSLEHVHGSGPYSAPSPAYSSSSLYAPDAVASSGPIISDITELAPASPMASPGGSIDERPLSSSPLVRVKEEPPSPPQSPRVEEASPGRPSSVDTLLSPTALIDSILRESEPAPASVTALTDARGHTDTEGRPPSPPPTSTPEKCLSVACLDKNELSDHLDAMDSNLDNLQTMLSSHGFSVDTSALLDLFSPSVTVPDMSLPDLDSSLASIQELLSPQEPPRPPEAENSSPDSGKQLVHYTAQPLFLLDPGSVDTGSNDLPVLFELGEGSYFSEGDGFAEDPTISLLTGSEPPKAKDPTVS
ETV5, sequence (P41161 whole entry): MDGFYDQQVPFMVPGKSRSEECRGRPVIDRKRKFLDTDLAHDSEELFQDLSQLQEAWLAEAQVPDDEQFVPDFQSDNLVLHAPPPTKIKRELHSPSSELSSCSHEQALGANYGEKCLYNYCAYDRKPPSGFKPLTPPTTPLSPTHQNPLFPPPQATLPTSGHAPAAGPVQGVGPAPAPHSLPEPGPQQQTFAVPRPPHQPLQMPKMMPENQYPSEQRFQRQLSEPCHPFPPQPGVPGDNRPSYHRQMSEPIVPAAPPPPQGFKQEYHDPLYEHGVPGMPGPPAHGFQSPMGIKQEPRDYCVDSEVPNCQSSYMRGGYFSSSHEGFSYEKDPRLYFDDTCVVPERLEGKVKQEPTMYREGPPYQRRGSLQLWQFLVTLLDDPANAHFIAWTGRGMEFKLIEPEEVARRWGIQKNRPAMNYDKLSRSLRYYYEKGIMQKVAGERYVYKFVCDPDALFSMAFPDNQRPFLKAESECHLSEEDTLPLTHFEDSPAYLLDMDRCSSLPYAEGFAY
CRX, sequence (O43186 whole entry): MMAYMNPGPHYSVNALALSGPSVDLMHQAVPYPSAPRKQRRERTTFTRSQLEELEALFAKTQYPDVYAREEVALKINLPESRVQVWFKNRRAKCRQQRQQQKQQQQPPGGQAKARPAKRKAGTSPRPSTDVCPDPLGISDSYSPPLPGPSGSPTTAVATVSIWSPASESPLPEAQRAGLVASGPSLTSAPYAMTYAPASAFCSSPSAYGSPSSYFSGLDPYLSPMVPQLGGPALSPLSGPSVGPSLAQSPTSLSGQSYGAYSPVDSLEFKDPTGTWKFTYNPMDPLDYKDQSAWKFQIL

Consider TACTTT, for which the binding signal is 1.33 fold enrichment (6-mer frequency, TF over GST control) in test [1]; 1.38 fold enrichment (6-mer frequency, TF over GST control) in test [2]; 1.44 fold enrichment (6-mer frequency, TF over GST control) in test [3]; 1.26 fold enrichment (6-mer frequency, TF over GST control) in test [4]; 1.43 fold enrichment (6-mer frequency, TF over GST control) in test [5]; 1.4 fold enrichment (6-mer frequency, TF over GST control) in [6]. The binding signal was 1.33 fold enrichment (6-mer frequency, TF over GST control) in test [7]; 1.73 fold enrichment (6-mer frequency, TF over GST control) in [8]; 1.71 fold enrichment (6-mer frequency, TF over GST control) in [9]; 1.39 fold enrichment (6-mer frequency, TF over GST control) in test [10]; 1.39 fold enrichment (6-mer frequency, TF over GST control) in test [11]; 1.35 fold enrichment (6-mer frequency, TF over GST control) in [12]. In addition, the binding signal is 1.32 fold enrichment (6-mer frequency, TF over GST control) in test [13]; 1.35 fold enrichment (6-mer frequency, TF over GST control) in test [14]; 1.36 fold enrichment (6-mer frequency, TF over GST control) in test [15]; 1.34 fold enrichment (6-mer frequency, TF over GST control) in test [16]; 1.34 fold enrichment (6-mer frequency, TF over GST control) in test [17]; 1.37 fold enrichment (6-mer frequency, TF over GST control) in test [18].
